# Test results taken from PMC5540273 (PLoS ONE, 2017).
# Test system: DAPK1
# Conditions: concentration: 1 μM, replicates: in singlicate; n = 1
# 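Further: KINOMEscan kinase panel screen.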
row,Compound,%Inh [%]
1,CN1C(=O)C(Nc2ccccc2)=C(c2ccccc2)C1=O [SB-300079],0
2,CCC(=O)c1c(-c2ccccc2)c2cc(Cl)ccc2c(=O)n1Cc1ccc(C(=O)O)cc1,13
3,COc1cc(Nc2nccc(N3CCC(NC(=O)C(C)c4ccc(Cl)cc4)C3)n2)cc(OC)c1OC (stereo not drawn) [GSK1379757],0
4,O=C(NCc1cccs1)c1cc(C(=O)c2c(Cl)cccc2Cl)c[nH]1 [GW823670],0
5,Cl.c1ccc(Cn2cnc3cc(Nc4ncnc5ccccc45)ccc32)cc1 [GW272142],0
6,COc1cc2ncn(-c3cc(OCc4ccc(S(C)(=O)=O)cc4)c(C(N)=O)s3)c2cc1OC [GW869979],0
7,CCS(=O)c1ccc(-c2coc3ccc(-c4nnc(C)o4)cc23)cc1 (stereo not drawn),14
8,O=C(Nc1n[nH]c2nc(-c3ccccc3)c(Br)cc12)C1CC1 [SB-708998],0
9,Cl.NS(=O)(=O)c1cccc(Nc2cc(-c3ccc(F)cc3)n[nH]2)c1 [GW824645],0
10,COC(=O)c1c(-c2ccccc2)c2cc(Br)ccc2c(=O)n1Cc1ccc(NC(=O)CCC(=O)O)cc1,0
11,CCCNC(=O)Nc1ccc(Oc2ncnc3ccn(C)c23)cc1,10
12,FC(F)(F)c1ccc(-c2ncn(CCCN3CCOCC3)c2-c2ccncc2)cc1 [SB-217780],14
13,Cc1c(Cn2c(C)nn3c(=O)cc(N4CCO[C@H](C)C4)nc23)cccc1C(F)(F)F [GSK2373690],0
14,COc1cccc(-n2cnc3c(N)ncnc32)c1 [SKF-97416],15
15,Nc1nc(N)c2nc(-c3ccccc3)[nH]c2n1 [SKF-12778],12
16,COc1ccc(CNC(=O)NC2CCN(c3ccnc(Nc4ccc(F)cc4)n3)C2)cc1 (stereo not drawn) [GSK1379706],0
17,COc1cccc(C2=C(N(C)c3ccccc3)C(=O)NC2=O)c1 [SB-334865],6
18,COc1ccc(-c2cc3c(C)nc(N)nc3n([C@H]3CC[C@H](OCCO)CC3)c2=O)cn1,11

row,Compound,%Inh [%]
1,Nc1ncnc2c1ncn2-c1cccc2ccccc12 [SKF-97184],0
2,Cc1ccc(-c2ccc3c(ccc4sc5c(c43)NC[C@@H](C)N=C5N(C)C)n2)cn1,0
3,COc1cccc(C2=C(Nc3cccc(C(=O)O)c3)C(=O)NC2=O)c1 [SB-390770],6
4,Cc1nc(N(C)[C@H]2CN(C(=O)CC#N)CC[C@H]2C)c2cc[nH]c2n1,0
5,CN(C)c1cc(-c2ccc3c(N)n[nH]c3c2)nc(N)n1 [GSK2219329],0
6,COc1ccc(-c2cc3c(C)nc(N)nc3n([C@H]3CC[C@H](O)CC3)c2=O)cn1,0
7,OCCCNc1nccc(-c2c(-c3cccc(C(F)(F)F)c3)nn3cc(C(F)(F)F)ccc23)n1 [GW630813],0
8,O=C(Nc1n[nH]c2cc(-c3ccccc3F)ccc12)C1CC1 [SB-733371],0
9,Nc1nc(-c2ccccc2F)c(-c2ccnc3ccccc23)s1 [GW560459],0
10,Cn1c(=O)c(F)c(Nc2ccc(I)cc2F)c2c(=O)n(OC[C@H](O)CO)cnc21,0
11,Cc1cc(Nc2nc(-c3cccc(C)n3)nc3ccccc23)ccn1 [GW872411],0
12,COc1cc2nccc(Nc3ccc(OCc4ccc(NC(C)=O)cc4)cc3)c2cc1OC.Cl [GW440135],0
13,Cc1nnc(-c2ccc(C)c(-c3ccc(C(=O)O)cc3)c2)o1 [GW608005],0
14,CCS(=O)(=O)c1ccc(OC)c(Nc2ncc(-c3ccc(F)cc3)o2)c1.Cl [GW591947],0
15,CCc1ccc(-c2ccc3c(c2)-c2nn(C)cc2S(=O)(=O)N3C)cc1,25
16,CCC(=O)c1c(-c2ccccc2)c2cc(Cl)ccc2c(=O)n1Cc1cc(S(C)(=O)=O)n(CCC(C)(C)O)n1,16
17,C[C@@H]1CC[C@H](C(=O)NC2CCCCC2)CN1c1cc(-c2ccc3c(N)n[nH]c3c2)nc(N)n1 [GSK2291363],18
18,O=c1cc(N2CCOCC2)nc2n(Cc3ccc(F)c(Cl)c3)ccn12 [GSK2297099],23

# Test system: DAPK2
# Conditions: concentration: 1 μM, replicates: in singlicate; n = 1
row,Compound,%Inh [%]
1,CN1C(=O)C(Nc2ccccc2)=C(c2ccccc2)C1=O [SB-300079],0
2,CCC(=O)c1c(-c2ccccc2)c2cc(Cl)ccc2c(=O)n1Cc1ccc(C(=O)O)cc1,0
3,COc1cc(Nc2nccc(N3CCC(NC(=O)C(C)c4ccc(Cl)cc4)C3)n2)cc(OC)c1OC (stereo not drawn) [GSK1379757],0
4,O=C(NCc1cccs1)c1cc(C(=O)c2c(Cl)cccc2Cl)c[nH]1 [GW823670],8
5,Cl.c1ccc(Cn2cnc3cc(Nc4ncnc5ccccc45)ccc32)cc1 [GW272142],0
6,COc1cc2ncn(-c3cc(OCc4ccc(S(C)(=O)=O)cc4)c(C(N)=O)s3)c2cc1OC [GW869979],0
7,CCS(=O)c1ccc(-c2coc3ccc(-c4nnc(C)o4)cc23)cc1 (stereo not drawn),0
8,O=C(Nc1n[nH]c2nc(-c3ccccc3)c(Br)cc12)C1CC1 [SB-708998],0
9,Cl.NS(=O)(=O)c1cccc(Nc2cc(-c3ccc(F)cc3)n[nH]2)c1 [GW824645],0
10,COC(=O)c1c(-c2ccccc2)c2cc(Br)ccc2c(=O)n1Cc1ccc(NC(=O)CCC(=O)O)cc1,0
11,CCCNC(=O)Nc1ccc(Oc2ncnc3ccn(C)c23)cc1,0
12,FC(F)(F)c1ccc(-c2ncn(CCCN3CCOCC3)c2-c2ccncc2)cc1 [SB-217780],5
13,Cc1c(Cn2c(C)nn3c(=O)cc(N4CCO[C@H](C)C4)nc23)cccc1C(F)(F)F [GSK2373690],0
14,COc1cccc(-n2cnc3c(N)ncnc32)c1 [SKF-97416],0
15,Nc1nc(N)c2nc(-c3ccccc3)[nH]c2n1 [SKF-12778],0
16,COc1ccc(CNC(=O)NC2CCN(c3ccnc(Nc4ccc(F)cc4)n3)C2)cc1 (stereo not drawn) [GSK1379706],14
17,COc1cccc(C2=C(N(C)c3ccccc3)C(=O)NC2=O)c1 [SB-334865],0
18,COc1ccc(-c2cc3c(C)nc(N)nc3n([C@H]3CC[C@H](OCCO)CC3)c2=O)cn1,0

row,Compound,%Inh [%]
1,Nc1ncnc2c1ncn2-c1cccc2ccccc12 [SKF-97184],0
2,Cc1ccc(-c2ccc3c(ccc4sc5c(c43)NC[C@@H](C)N=C5N(C)C)n2)cn1,0
3,COc1cccc(C2=C(Nc3cccc(C(=O)O)c3)C(=O)NC2=O)c1 [SB-390770],0
4,Cc1nc(N(C)[C@H]2CN(C(=O)CC#N)CC[C@H]2C)c2cc[nH]c2n1,13
5,CN(C)c1cc(-c2ccc3c(N)n[nH]c3c2)nc(N)n1 [GSK2219329],0
6,COc1ccc(-c2cc3c(C)nc(N)nc3n([C@H]3CC[C@H](O)CC3)c2=O)cn1,0
7,OCCCNc1nccc(-c2c(-c3cccc(C(F)(F)F)c3)nn3cc(C(F)(F)F)ccc23)n1 [GW630813],0
8,O=C(Nc1n[nH]c2cc(-c3ccccc3F)ccc12)C1CC1 [SB-733371],0
9,Nc1nc(-c2ccccc2F)c(-c2ccnc3ccccc23)s1 [GW560459],0
10,Cn1c(=O)c(F)c(Nc2ccc(I)cc2F)c2c(=O)n(OC[C@H](O)CO)cnc21,0
11,Cc1cc(Nc2nc(-c3cccc(C)n3)nc3ccccc23)ccn1 [GW872411],0
12,COc1cc2nccc(Nc3ccc(OCc4ccc(NC(C)=O)cc4)cc3)c2cc1OC.Cl [GW440135],10
13,Cc1nnc(-c2ccc(C)c(-c3ccc(C(=O)O)cc3)c2)o1 [GW608005],0
14,CCS(=O)(=O)c1ccc(OC)c(Nc2ncc(-c3ccc(F)cc3)o2)c1.Cl [GW591947],0
15,CCc1ccc(-c2ccc3c(c2)-c2nn(C)cc2S(=O)(=O)N3C)cc1,0
16,CCC(=O)c1c(-c2ccccc2)c2cc(Cl)ccc2c(=O)n1Cc1cc(S(C)(=O)=O)n(CCC(C)(C)O)n1,3
17,C[C@@H]1CC[C@H](C(=O)NC2CCCCC2)CN1c1cc(-c2ccc3c(N)n[nH]c3c2)nc(N)n1 [GSK2291363],47
18,O=c1cc(N2CCOCC2)nc2n(Cc3ccc(F)c(Cl)c3)ccn12 [GSK2297099],0
